Measured values published in PubChem BioAssay (EPA / NIEHS).
Values joined by “and” are separate entries in the source; they are usually repeats but may differ in a detail not shown here. Equal values may be shown once. Results filed as inconclusive are left out. Some compounds were tested as several samples or in several runs, with calls that do not always agree. Active and inactive are the calls of the source. Rule for the calls, unless noted: active = hit-call score of the fitted dose curve at least 0.9, where 1 is the maximum; inactive = score below 0.9.

Experiments:
[1] = BSK_3C_Vis: BioMAP Diversity Plus: 3C Assay for Morphology Visualization (AID 2283025); conditions: primary human endothelial cells (HUVEC);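 note: fitted both ways so gain or loss versus DMSO counts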;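 for AC50: light microscopy image of cell morphology used as background control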
How it was run: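 Light-microscopy visualization of HUVEC cultures at 24 h post-treatment, with DMSO as baseline for bidirectional fitting.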

[2] = read-out: Vascular endothelial growth factor receptor 2 (Homo sapiens) (UniProt P35968); test: BSK_4H_VEGFRII: BioMAP Diversity Plus: 4H Assay for Vascular endothelial growth factor receptor 2 (VEGFR2) Biomarker Activity (AID 2283031); conditions: primary human endothelial cells (HUVEC); actives raise or lower the signal;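 for AC50: cell-surface VEGFR2 protein level quantified by ELISA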
How it was run: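 Primary human umbilical vein endothelial cells (4H system), 24 h exposure; cell-surface VEGFR2 measured by ELISA. Bidirectional fitting versus DMSO; cytotoxicity checked in parallel by SRB total-protein staining.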

[3] = read-out: Transforming growth factor beta 1 (TGFb1), TGFB1 (gene 7040); test: BSK_BE3C_TGFb1: BioMAP Diversity Plus: BE3C Assay for Transforming growth factor beta 1 (TGFb1) Biomarker Activity (AID 2283036); conditions: primary human bronchial epithelial cells; actives raise or lower the signal
How it was run: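 ELISA readout of TGF-b1 from human lung bronchial epithelial primary cells, taken 24 h post-treatment. Gain or loss of signal fitted relative to DMSO baseline, with parallel SRB staining for overt cytotoxicity.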

[4] = read-out: Urokinase-type plasminogen activator receptor (uPAR), PLAUR (gene 5329); test: BSK_CASM3C_uPAR: BioMAP Diversity Plus: CASM3C Assay for Urokinase-type plasminogen activator receptor (uPAR) Biomarker Activity (AID 2283054); conditions: primary human coronary artery smooth muscle cells; actives raise or lower the signal;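 note: cell-surface uPAR protein level quantified by ELISA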
[5] = read-out: Transforming growth factor beta 1 (TGFb1), TGFB1 (gene 7040); test: BSK_KF3CT_TGFb1: BioMAP Diversity Plus: KF3CT Assay for Transforming growth factor beta 1 (TGFb1) Biomarker Activity (AID 2283072); conditions: primary human keratinocytes with fibroblasts; actives raise or lower the signal
How it was run: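 ELISA quantifies TGF-b1 at 24 h post-dose in a primary human skin co-culture of keratinocytes and fibroblasts, with gain or loss judged against DMSO. Parallel SRB total-protein staining flags overt cytotoxicity.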

CD40, CD40 (gene 958) = test: BSK_SAg_CD40: BioMAP Diversity Plus: SAg Assay for CD40 Biomarker Activity (AID 2283088); conditions: primary human HUVEC with PBMC; actives raise or lower the signal
How it was run: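 HUVEC plus PBMC co-culture, superantigen-activated, with CD40 read by ELISA 24 h after dosing. Curves fitted in both directions against DMSO. Overt cytotoxicity checked by parallel SRB total-protein staining.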

[6] = BSK_SAg_Proliferation: Cell Proliferation Assessment in the BioMAP Diversity Plus: SAg Assay (AID 2283095); conditions: primary human HUVEC with PBMC;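 note: relative cell number as total protein by SRB absorbance in sub-confluent culture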
How it was run: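 Relative cell number in the endothelial cell/PBMC co-culture was quantified at 96 h by SRB staining (0.1% SRB, 10% TCA fixation, read at 560 nm). Curves were fitted in both directions relative to DMSO baseline.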

[7] = BSK_SAg_SRB: Viability Assessment in the BioMAP Diversity Plus: SAg Assay (AID 2283096); conditions: primary human HUVEC with PBMC;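 note: cells read one day after compound addition; hits may be either gain or loss of signal compared with DMSO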
How it was run: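 SRB absorbance at 560 nm served as the viability read-out. Cells (HUVEC plus peripheral blood mononuclear cells) were TCA-fixed and stained 24 h post-dosing; activity fitted in both directions against DMSO controls.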

[8] = BSK_BT_PBMCCytotoxicity: PBMC Cytotoxicity Assessment in the BioMAP Diversity Plus: BT Assay (AID 2284225); conditions: primary human B cells with PBMC;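 note: PBMC viability measured by Alamar Blue dye reduction fluorescence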
How it was run: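 Viability by Alamar Blue reduction (6 h, ex/em 546/580 nm) after 90 h culture of SEB/TSST-1-activated PBMC (20 ng/mL each) given compound 1 h before activation. DMSO served as baseline for curve fitting.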

[9] = BSK_BT_Bcell_Proliferation: Viability Assessment in the BioMAP Diversity Plus: BT Assay for B cell Proliferation (AID 2284227); conditions: primary human B cells with PBMC
How it was run: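 Using a human primary B cell–PBMC co-culture, the assay measures total protein by sulforhodamine B absorbance as a gauge of proliferation after 72 h. Analysis followed the positive fitting direction with DMSO as baseline.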

[10] = read-out: Interleukin 6 (IL6), IL6 (gene 3569); test: BSK_BT_xIL6: BioMAP Diversity Plus: BT Assay for Interleukin 6 (IL6) Biomarker Activity (AID 2284228); conditions: primary human B cells with PBMC
How it was run: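 Human B cell/PBMC co-culture; secreted IL-6 quantified by Luminex xMAP 24 h after chemical dosing, fitted relative to DMSO. Parallel PBMC viability by Alamar Blue after 1 h pretreatment, 20 ng/mL SEB and TSST-1, 90 h incubation.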

[11] = read-out: Interleukin 17A (IL17A), IL17A (gene 3605); test: BSK_BT_xIL17A: BioMAP Diversity Plus: BT Assay for Interleukin 17A (IL17A) Biomarker Activity (AID 2284229); conditions: primary human B cells with PBMC
How it was run: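 Co-culture of human B cells and PBMC, dosed for 24 h in 96-well format. Secreted IL-17A measured with Luminex xMAP; gain-direction fitting against DMSO as baseline.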

[12] = read-out: Tumor necrosis factor (Homo sapiens) (UniProt P01375); test: BSK_BT_xTNFa: BioMAP Diversity Plus: BT Assay for Tumor necrosis factor alpha (TNF-alpha) Biomarker Activity (AID 2284230); conditions: primary human B cells with PBMC
How it was run: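 Endpoint derived in the positive direction versus DMSO vehicle. Cells: B cells together with PBMC, exposed 24 h before TNF-alpha in the medium was read on the Luminex xMAP platform.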

[13] = read-out: Collagen III, COL3A1 (gene 1281); test: BSK_MyoF_CollagenIII: BioMAP Diversity Plus: MyoF Assay for Collagen III Biomarker Activity (AID 2284239); conditions: primary human lung fibroblasts
How it was run: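 Primary human lung fibroblasts (BioMAP MyoF system) exposed 24 h. Collagen III measured by ELISA; positive-direction fit relative to DMSO.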

[14] = read-out: Interleukin 17F (IL17F), IL17F (gene 112744); test: BSK_BT_xIL17F: BioMAP Diversity Plus: BT Assay for Interleukin 17F (IL17F) Biomarker Activity (AID 2284243); conditions: primary human B cells with PBMC
How it was run: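 Human PBMC co-cultured with B cells, compound exposure 24 h; secreted IL-17F quantified by Luminex xMAP, referenced to DMSO control. PBMC viability measured in parallel by Alamar Blue reduction.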

[15] = read-out: Interleukin 2 (IL2), IL2 (gene 3558); test: BSK_BT_xIL2: BioMAP Diversity Plus: BT Assay for Interleukin 2 (IL2) Biomarker Activity (AID 2284245); conditions: primary human B cells with PBMC
How it was run: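 Secreted IL-2 was read by Luminex xMAP from B cells co-cultured with PBMC (human primary) 24 h post-dosing; activity was analysed as gain of signal relative to DMSO vehicle.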

[16] = read-out: Collagen IV, COL4A1 (gene 1282); test: BSK_MyoF_CollagenIV: BioMAP Diversity Plus: MyoF Assay for Collagen IV Biomarker Activity (AID 2284247); conditions: primary human lung fibroblasts
How it was run: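 Collagen IV quantified by ELISA in human lung fibroblast cultures 24 h after chemical treatment, with DMSO as baseline. Parallel SRB staining (0.1% SRB after TCA fixation, 560 nm) flags overt cytotoxicity.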

[17] = read-out: Matrix Metallopeptidase 1 (MMP1), MMP1 (gene 4312); test: BSK_MyoF_MMP1: BioMAP Diversity Plus: MyoF Assay for Matrix Metallopeptidase 1 (MMP1) Biomarker Activity (AID 2284268); conditions: primary human lung fibroblasts
How it was run: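 Human lung fibroblast primary cells; MMP1 measured by ELISA 24 h after dosing, fitted in the positive direction relative to DMSO. Parallel SRB staining (0.1%, after 10% TCA fixation, 560 nm) assesses overt cytotoxicity.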

[18] = read-out: TIMP metallopeptidase inhibitor 1 (TIMP1), TIMP1 (gene 7076); test: BSK_MyoF_TIMP1: BioMAP Diversity Plus: MyoF Assay for TIMP metallopeptidase inhibitor 1 (TIMP1) Biomarker Activity (AID 2284269); conditions: primary human lung fibroblasts
How it was run: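 TIMP-1 levels were determined by ELISA in human lung fibroblasts treated for 24 h. DMSO served as negative control and baseline for upward curve fitting.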

[19] = biological target: Steroid hormone receptor ERR1 (Homo sapiens) (UniProt P11474); test: ATG_ERRa_TRANS: Attagene TRANS-FACTORIAL HepG2 Assay for human Estrogen-Related Receptor alpha (ERRa) (AID 2282971; active = hit-call score of the fitted dose curve at least 0.9, where 1 is the maximum); conditions: HepG2 Attagene TRANS reporter, ERRa transactivation
Sequence of Steroid hormone receptor ERR1 (Homo sapiens) (P11474 whole entry, looked up, the tested form may be a part): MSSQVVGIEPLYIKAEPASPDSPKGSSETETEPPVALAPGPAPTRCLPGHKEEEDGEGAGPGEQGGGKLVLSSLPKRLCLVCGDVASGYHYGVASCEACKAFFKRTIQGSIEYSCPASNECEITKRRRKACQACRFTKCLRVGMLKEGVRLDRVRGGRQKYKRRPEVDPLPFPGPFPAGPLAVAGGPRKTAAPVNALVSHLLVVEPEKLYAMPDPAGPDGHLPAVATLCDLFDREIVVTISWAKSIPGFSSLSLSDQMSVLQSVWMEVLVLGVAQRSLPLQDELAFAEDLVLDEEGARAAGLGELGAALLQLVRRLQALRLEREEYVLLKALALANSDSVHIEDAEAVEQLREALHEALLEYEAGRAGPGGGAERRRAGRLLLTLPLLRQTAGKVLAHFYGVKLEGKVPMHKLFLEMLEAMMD
How it was run: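 HepG2 cells transiently transfected with GAL4-UAS reporter units and chimeric NR-Gal4 constructs; after 24 hour compound incubation, reporter mRNA quantified by RT-PCR, fluorescent labelling and capillary electrophoresis, gain of signal versus DMSO.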

Measured: AC50

Sequence of Tumor necrosis factor (Homo sapiens) (P01375 whole entry, looked up): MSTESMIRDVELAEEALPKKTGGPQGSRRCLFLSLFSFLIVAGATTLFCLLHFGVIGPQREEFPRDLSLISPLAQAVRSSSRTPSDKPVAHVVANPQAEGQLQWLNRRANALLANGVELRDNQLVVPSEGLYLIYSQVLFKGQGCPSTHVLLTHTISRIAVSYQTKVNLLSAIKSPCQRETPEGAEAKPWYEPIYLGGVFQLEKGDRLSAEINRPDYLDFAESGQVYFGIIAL

Oc1cc(Cl)ccc1Cl
not listed: [19]
inactive: all other assays above

O=C(O)CCCc1ccc(N(CCCl)CCCl)cc1
active: [1] 38.9 µM and 38.6 µM | [3] 20 µM | [4] 30.6 µM and 20 µM | [5] 29.8 µM | CD40, CD40 (gene 958) 20 µM | [6] 16.4 µM and 12.2 µM | [7] 20 µM and 10.3 µM | [9] 12.7 µM and 13 µM | [10] 14.8 µM and 20 µM | [11] 15 µM | [12] 23.6 µM and 20 µM | [13] 20 µM | [14] 20 µM and 15.2 µM | [15] 35.5 µM | [17] 30.6 µM
inactive: [2] | [3] | [5] | [8] | [11] | [13] | [15] | [16] | [17] | [18]

CCCCCCC1CCOC1=O (stereo not drawn)
inactive: [19]

C=COCCCl
inactive: [19]

Cc1ccc(N(SC(F)(Cl)Cl)S(=O)(=O)N(C)C)cc1
inactive: [19]

CCOC(=O)NC(=S)Nc1ccccc1NC(=S)NC(=O)OCC
inactive: [19]

N#Cc1cc(I)c(O)c(I)c1
inactive: [19]

CN(N=O)c1ccccc1
inactive: [19]

O=c1[nH]c(Cl)c(Cl)cc1Cl
active: [17] 20 µM
inactive: all other assays above

Clc1ccc(-c2ccccc2)cc1
inactive: all assays above

O=[N+]([O-])O
inactive: [2] | [4] | CD40, CD40 (gene 958) | [6] | [7]

Nc1ccccc1C(=O)OCCc1ccccc1
inactive: [19]

CCOC(=O)N(C)N=O
inactive: [19]

O=C=Nc1ccccc1
inactive: [19]

CCCOC(=O)c1ccccc1C(=O)OCCC
active: [4] 5.19 µM
not listed: [19]
inactive: all other assays above

CC(C)COP(=O)(OCC(C)C)OCC(C)C
inactive: all assays above

C=CC(=O)OCC(CC)CCCC (stereo not drawn)
active: [5] 0.164 µM
inactive: all other assays above

CC(C)(c1cc(Cl)c(O)c(Cl)c1)c1cc(Cl)c(O)c(Cl)c1
active: [1] 39.6 µM | [2] 6.9 µM | [4] 32.5 µM | [5] 5.27 µM | [6] 25.9 µM | [13] 9.8 µM | [18] 9.55 µM
not listed: CD40, CD40 (gene 958) | [7] | [19]
inactive: all other assays above

COc1ccc(CO)cc1
inactive: [4] | CD40, CD40 (gene 958) | [6] | [7]

Oc1ccc(C2(c3ccc(O)cc3)c3ccccc3-c3ccccc32)cc1
active: [2] 33.9 µM and 35.7 µM | [4] 20 µM and 25.7 µM | CD40, CD40 (gene 958) 11.7 µM and 12.5 µM | [6] 9.89 µM and 9.81 µM | [7] 15.9 µM and 15.6 µM
inactive: [19]

O=CNC(N1CCN(C(NC=O)C(Cl)(Cl)Cl)CC1)C(Cl)(Cl)Cl (stereo not drawn)
inactive: [19]

CC(=O)/C=C/c1ccccc1
active: [6] 13 µM | [8] 17.4 µM | [9] 26.1 µM | [10] 20 µM | [11] 20 µM | [12] 20 µM | [14] 20 µM | [15] 20 µM
not listed: [19]
inactive: all other assays above

CC(C)CCCCCCCOP(=O)(Oc1ccccc1)Oc1ccccc1
inactive: [19] | [3] | [4] | [16]
active: [1] 5.61 µM | [2] 10.9 µM | [5] 20 µM | CD40, CD40 (gene 958) 26.2 µM | [6] 15.8 µM | [7] 25.9 µM | [8] 35.8 µM | [9] 29.5 µM | [10] 26.1 µM | [11] 19.5 µM | [12] 31.3 µM | [13] 8.98 µM | [14] 25.5 µM | [15] 26.4 µM | [17] 5.17 µM | [18] 20 µM

CCCCCCCCCCCC#N
active: [1] 40.2 µM | [2] 20.6 µM | CD40, CD40 (gene 958) 27.7 µM | [13] 29.6 µM | [17] 33.7 µM | [18] 31.4 µM
not listed: [6] | [19]
inactive: all other assays above

CC1OC(C)OC(C)O1 (stereo not drawn)
inactive: [19]

O=P1(NCCCl)OCCCN1CCCl (stereo not drawn)
inactive: all assays above
